Data reported in the supplement of paper PMC6607015.
Structures can show the parent of a compound that is named as a salt.

What was measured:
Settings in all cases: compound concentration in added solution (µM; 5 µl added to 20 µl cells): 10; 18 h
A431 [1] = experiment: LBPA endosome anti-LBPA integrated intensity (sum per cell), Z-score; higher = more LBPA staining
Method in brief: (§1)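 The data are Z-scores, normalised in AcuityXpress, of integrated LBPA or filipin intensity in each cell, either whole-cell or restricted to LBPA endosomes. HeLa MZ or A431 cells, 3,500 per well in 20 µl, were seeded onto 5 µl of 10 µM compound solution in duplicate 384-well plates and incubated 18 h. Fixed cells were stained and imaged, with intensities extracted by MetaXpress segmentation.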

HeLa MZ [2] = experiment: as above
Method in brief: as §1

A431 [3] = experiment: whole-cell filipin (free cholesterol) integrated intensity, Z-score; higher = more cholesterol staining
Method in brief: as §1

HeLa MZ [4] = experiment: as above
Method in brief: as §1

A431 [5] = experiment: filipin (cholesterol) integrated intensity within LBPA endosomes, Z-score; higher = more cholesterol in LBPA endosomes
Method in brief: as §1

HeLa MZ [6] = experiment: as above
Method in brief: as §1

O=c1[nH]c(=O)n([C@H]2C[C@H](O)[C@@H](CO)O2)cc1C(F)(F)F [Trifluridine]
LBPA endosome anti-LBPA integrated intensity (z-score) (A431 [1]): -0.394
LBPA endosome anti-LBPA integrated intensity (z-score) (HeLa MZ [2]): 0.648
whole-cell filipin (z-score) (A431 [3]): 3.04
whole-cell filipin (z-score) (HeLa MZ [4]): 3.8
filipin (z-score) (A431 [5]): -0.544
filipin (z-score) (HeLa MZ [6]): -0.762

Cc1ccccc1C(OCCN(C)C)c1ccccc1 (stereo not drawn) [Orphenadrine hydrochloride]
LBPA endosome anti-LBPA integrated intensity (z-score) (A431 [1]): -0.188
LBPA endosome anti-LBPA integrated intensity (z-score) (HeLa MZ [2]): 0.0858
whole-cell filipin (z-score) (A431 [3]): -0.344
whole-cell filipin (z-score) (HeLa MZ [4]): 1.02
filipin (z-score) (A431 [5]): 0.191
filipin (z-score) (HeLa MZ [6]): 0.681

O=c1n(CCCN2CCN(c3cccc(Cl)c3)CC2)nc2ccccn12 [Trazodone hydrochloride]
LBPA endosome anti-LBPA integrated intensity (z-score) (A431 [1]): 0.505
LBPA endosome anti-LBPA integrated intensity (z-score) (HeLa MZ [2]): 2.35
whole-cell filipin (z-score) (A431 [3]): 0.713
whole-cell filipin (z-score) (HeLa MZ [4]): 1.12
filipin (z-score) (A431 [5]): 0.872
filipin (z-score) (HeLa MZ [6]): 1.04

CN(C)CCN(Cc1ccc(Cl)cc1)c1ccccn1 [Chloropyramine hydrochloride]
LBPA endosome anti-LBPA integrated intensity (z-score) (A431 [1]): 0.629
LBPA endosome anti-LBPA integrated intensity (z-score) (HeLa MZ [2]): 4.98
whole-cell filipin (z-score) (A431 [3]): 1.63
whole-cell filipin (z-score) (HeLa MZ [4]): 5.51
filipin (z-score) (A431 [5]): 1.05
filipin (z-score) (HeLa MZ [6]): 1.3

CC(CN1c2ccccc2Sc2ccccc21)N(C)C (stereo not drawn) [Promethazine hydrochloride]
LBPA endosome anti-LBPA integrated intensity (z-score) (A431 [1]): 2.24
LBPA endosome anti-LBPA integrated intensity (z-score) (HeLa MZ [2]): 1.7
whole-cell filipin (z-score) (A431 [3]): 2.37
whole-cell filipin (z-score) (HeLa MZ [4]): 0.806
filipin (z-score) (A431 [5]): 2.23
filipin (z-score) (HeLa MZ [6]): 1.73

CCOCCn1c(N2CCCN(C)CC2)nc2ccccc21 [Emedastine]
LBPA endosome anti-LBPA integrated intensity (z-score) (A431 [1]): -0.464
LBPA endosome anti-LBPA integrated intensity (z-score) (HeLa MZ [2]): 0.747
whole-cell filipin (z-score) (A431 [3]): -0.629
whole-cell filipin (z-score) (HeLa MZ [4]): -0.502
filipin (z-score) (A431 [5]): -0.536
filipin (z-score) (HeLa MZ [6]): -0.461

C[C@]1(Cn2ccnn2)[C@H](C(=O)O)N2C(=O)C[C@H]2S1(=O)=O [Tazobactam]
LBPA endosome anti-LBPA integrated intensity (z-score) (A431 [1]): -0.572
LBPA endosome anti-LBPA integrated intensity (z-score) (HeLa MZ [2]): -0.303
whole-cell filipin (z-score) (A431 [3]): -0.35
whole-cell filipin (z-score) (HeLa MZ [4]): 0.00122
filipin (z-score) (A431 [5]): -0.502
filipin (z-score) (HeLa MZ [6]): -0.538

CCN1CCC[C@H]1CNC(=O)c1c(OC)ccc(Br)c1OC [Remoxipride Hydrochloride]
LBPA endosome anti-LBPA integrated intensity (z-score) (A431 [1]): -0.395
LBPA endosome anti-LBPA integrated intensity (z-score) (HeLa MZ [2]): 0.278
whole-cell filipin (z-score) (A431 [3]): -0.41
whole-cell filipin (z-score) (HeLa MZ [4]): -0.384
filipin (z-score) (A431 [5]): -0.372
filipin (z-score) (HeLa MZ [6]): -0.266

CC1(C)O[C@@H]2C[C@H]3[C@@H]4C[C@H](F)C5=CC(=O)CC[C@]5(C)[C@H]4[C@@H](O)C[C@]3(C)[C@]2(C(=O)CO)O1 [Flurandrenolide]
LBPA endosome anti-LBPA integrated intensity (z-score) (A431 [1]): -0.226
LBPA endosome anti-LBPA integrated intensity (z-score) (HeLa MZ [2]): -0.763
whole-cell filipin (z-score) (A431 [3]): -0.173
whole-cell filipin (z-score) (HeLa MZ [4]): 0.429
filipin (z-score) (A431 [5]): -0.236
filipin (z-score) (HeLa MZ [6]): -0.297

C[C@]12CC[C@@H]3c4ccc(OS(=O)(=O)O)cc4CC[C@H]3[C@@H]1CCC2=O [Estropipate]
LBPA endosome anti-LBPA integrated intensity (z-score) (A431 [1]): -0.486
LBPA endosome anti-LBPA integrated intensity (z-score) (HeLa MZ [2]): -0.706
whole-cell filipin (z-score) (A431 [3]): -0.265
whole-cell filipin (z-score) (HeLa MZ [4]): -0.499
filipin (z-score) (A431 [5]): -0.418
filipin (z-score) (HeLa MZ [6]): -0.5

Cn1nnc2c(C(N)=O)ncn2c1=O [Temozolomide]
LBPA endosome anti-LBPA integrated intensity (z-score) (A431 [1]): -0.384
LBPA endosome anti-LBPA integrated intensity (z-score) (HeLa MZ [2]): 0.224
whole-cell filipin (z-score) (A431 [3]): -0.454
whole-cell filipin (z-score) (HeLa MZ [4]): 0.0676
filipin (z-score) (A431 [5]): -0.437
filipin (z-score) (HeLa MZ [6]): -0.627

CN1CCN(c2c(F)cc3c(=O)c(C(=O)O)cn4c3c2SCC4)CC1 [Rufloxacin]
LBPA endosome anti-LBPA integrated intensity (z-score) (A431 [1]): -0.614
LBPA endosome anti-LBPA integrated intensity (z-score) (HeLa MZ [2]): -0.736
whole-cell filipin (z-score) (A431 [3]): 0.0183
whole-cell filipin (z-score) (HeLa MZ [4]): -0.289
filipin (z-score) (A431 [5]): -0.534
filipin (z-score) (HeLa MZ [6]): -0.17

c1ccc2c(c1)CCCc1cc(NCCN3CCOCC3)nnc1-2
LBPA endosome anti-LBPA integrated intensity (z-score) (A431 [1]): -0.68
LBPA endosome anti-LBPA integrated intensity (z-score) (HeLa MZ [2]): -0.691
whole-cell filipin (z-score) (A431 [3]): -0.665
whole-cell filipin (z-score) (HeLa MZ [4]): -0.162
filipin (z-score) (A431 [5]): -0.491
filipin (z-score) (HeLa MZ [6]): -0.0973
